HEK293 cAMP cs: qHTS Assay for Agonists of the Thyroid Stimulating Hormone Receptor: Activators of Intracellular cAMP Concentrations in Parental HEK 293; parental HEK293 CNG cAMP sensor, membrane potential fluorescence; Potency, µM (highest dose often 57.1 µM), inactives show at the highest dose activation, hits mostly activators; 73,000 tested, 2.5% active; active = well fitted activation curve with a large enough effect; inconclusive = small, poorly fitted or top-dose-only effect; inactive = no such curve, though single readings can be large or run the other way; also: % of control where 0% means no effect; nearly all actives have a fitted effect of over 55% in size
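Counterscreen for endogenous-receptor signalling: CNG-channel HEK 293 cells report cAMP rise by membrane depolarization. After 60 min dye equilibration with 100 uM RO 20-1724, compounds incubated 30 min before bottom-read fluorescence at 590 nm.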
TSHR agonist: qHTS Assay for Agonists of the Thyroid Stimulating Hormone Receptor | HEK293-CNG-TSHR cells (CNG channel as cAMP sensor), membrane potential dye, cAMP | Thyrotropin receptor (Homo sapiens), P16473 | AID 926, 2007 | 73,000 tested, 0.48% active | Potency, µM (titrated, usually from 57.1 µM), for inactives: at the highest dose activation, usual class: activators; active = well fitted activation curve with a large enough effect in the main read-out, with a control signal flat, not every such curve was filed as active; inconclusive = small, poorly fitted or top-dose-only effect, or a change in a side signal; inactive = no such curve, though single readings can be large or run the other way; % of control where 0% means no effect;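 also: the control signal comes from parental cells without the receptor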
Target sequence (P16473 whole entry, looked up): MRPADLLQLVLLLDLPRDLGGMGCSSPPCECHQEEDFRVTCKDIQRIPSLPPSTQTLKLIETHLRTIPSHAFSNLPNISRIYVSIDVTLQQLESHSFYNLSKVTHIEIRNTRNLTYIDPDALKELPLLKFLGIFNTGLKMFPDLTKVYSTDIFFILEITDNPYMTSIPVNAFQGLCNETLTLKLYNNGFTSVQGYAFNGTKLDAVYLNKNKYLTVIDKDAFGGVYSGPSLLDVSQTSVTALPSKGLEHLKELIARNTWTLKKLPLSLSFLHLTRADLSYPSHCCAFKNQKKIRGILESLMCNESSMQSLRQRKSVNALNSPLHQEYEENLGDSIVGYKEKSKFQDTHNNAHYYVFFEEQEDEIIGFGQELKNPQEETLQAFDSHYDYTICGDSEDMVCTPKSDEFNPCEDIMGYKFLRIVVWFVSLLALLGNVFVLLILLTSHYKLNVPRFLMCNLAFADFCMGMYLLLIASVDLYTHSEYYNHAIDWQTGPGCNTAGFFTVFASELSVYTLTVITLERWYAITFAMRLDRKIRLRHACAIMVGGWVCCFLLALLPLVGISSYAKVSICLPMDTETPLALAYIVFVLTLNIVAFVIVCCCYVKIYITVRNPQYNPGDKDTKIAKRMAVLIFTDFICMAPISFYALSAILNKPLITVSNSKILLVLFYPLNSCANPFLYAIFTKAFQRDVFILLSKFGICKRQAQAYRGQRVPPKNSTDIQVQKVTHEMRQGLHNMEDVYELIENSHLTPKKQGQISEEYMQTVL
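cAMP rise detected as CNG-channel membrane depolarization by fluorescent dye (emission 590 nm), 30 min after compound, following 60 min dye loading containing 100 uM RO 20-1724 at room temperature. Cells: TSHR/CNG HEK 293, with parental CNG HEK 293 as control.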
An asterisk follows results filed as active; u = inconclusive; x = no result given; ! = not confirmed by another sample; [ ] = dose if it differs, or a comment. A selection: hits, their analogues and other compounds. The true share with any hit is near 2.9%. Potency is read from the fitted curve at half-maximal effect.

SMILES | HEK293 cAMP cs | TSHR agonist
Cc1ccc(-c2nnc3sc(C4COc5ccccc5O4)nn23)cc1 (stereo unspecified) | 25.1µM* | u
CCCCC(=O)Nc1cccc(-c2nnc(-c3ccccc3)o2)c1 | 17.7% | x
CC(C)Cn1c(SCC(=O)c2ccc(Cl)s2)nnc1-c1ccco1 | 20µM* | u
NNC(=O)c1ccc[n+](CCc2ccccc2)c1 | -7.2%[11.4 µM] | -1.1%[11.4 µM]
Cc1csc(SCC(=O)Nc2cccc3nsnc23)n1 | 20µM* | u
C[C@H](C(=O)c1ccncc1)c1ccccn1 | 5.8%[11.4 µM] | -2.1%[11.4 µM]
O=C(NC1CCN(Cc2ccccc2)CC1)c1ccc(-n2c(=O)c(=O)[nH]c3ccccc32)cc1 | -18.6% | u
COC(=O)c1ccccc1NC(=O)c1cc(OC)cc(OC)c1 | 25.1µM* | u
COc1ccccc1NC(=O)c1ccccc1SC | 18.1% | x
O=C1c2ccccc2C(Cc2ccnc(F)c2)(Cc2ccnc(F)c2)c2ccccc21 | 0.251µM* | u
COc1cccc(-c2cc(C(=O)N3CCCc4ccccc43)no2)c1 | 15.8µM* | u
COc1ccc(NC(=O)N2CC3(CCN(C(=O)c4c(C)noc4C)CC3)C2)cc1 | 12.6µM* | u
CN1CCN(C(=O)c2cnn3c(C(F)F)cc(C4CC4)nc23)CC1 | 2.0% | 6.1%
CN(CC(=O)O)CC(=O)O | -2.2%[11.4 µM] | 0.8%[11.4 µM]
NCCSCCc1ccccc1 | 4.2%[11.4 µM] | 6.6%[11.4 µM]
CC(=O)OC[C@@H]1O[C@H](C/C=N\O[C@@H](C)c2cn([C@H](CO)Cc3ccccc3)nn2)C=C[C@@H]1OC(C)=O | 0.7%[11.4 µM] | -1.5%[11.4 µM]
CCN(c1cccc(C)c1)S(=O)(=O)c1ccc(O)c(C(=O)O)c1 | -2.1% | 3.3%
CCC=O | 11.9% | 3.7%
COc1ccc(C(C)=O)cc1CSc1nnc(C)s1 | 9.8% | 11.8%
CCOC(=O)CCN1CCN(C(=O)c2ccc(-n3c(=O)c(=O)[nH]c4ccccc43)cc2)CC1 | -3.7% | -1.5%
C[C@@]12CC[C@@H]3[C@H](CCC4=CC(=O)CC[C@]43C)[C@@H]1CC[C@@H]2C(=O)COS(=O)(=O)c1ccc(Br)cc1 | 4.3%[11.4 µM] | -0.4%[11.4 µM]
CN1/C(=C\C(=O)C(F)F)C(C)(C)c2ccccc21 | 31.6µM* | u
CCc1nnc(NC(=O)Nc2ccccc2OC)s1 | 4.9% | 5.9%
COc1cc(CN2CCCCC2)cc2cc(C(=O)O)c(=O)oc12 | 14.8%[11.4 µM] | 1.3%[11.4 µM]
Cn1ncc(Cl)c1C(=O)N1CCc2ccccc21 | 5.0% | 5.3%
SMILES | HEK293 cAMP cs | TSHR agonist
O=C(c1cnccn1)N1CCC2(CC1)CCN(c1cccc(-c3ccccc3)c1)CC2 | 28.2% | 27.8%
COc1ccc(COC(=O)N/N=C2/C[C@@H](O)[C@@H](O)[C@@H]3[C@@H]4C(=O)N(C5CCCCC5)C(=O)[C@H]4CC[C@@H]23)cc1 | 5.2%[11.4 µM] | -5.3%[11.4 µM]
CN1CCN(c2nc(-c3ccoc3)nc3ccccc23)CC1 | 15.1% | 5.01µM*
O=C(O)CSCc1cccc2ccccc12 | 12.5%[11.4 µM] | -1.3%[11.4 µM]
O=C(c1ccc2c(c1)OCO2)N1CCN(c2ccccc2)CC1 | 15.8µM* | u
CNC(=O)[C@H](C)[C@H]1C[C@]1(C)[C@H](NC(=O)OCc1ccccc1)c1ccccc1 | 6.31µM* | u
Cc1nc(N2CCN(C(=O)c3ccco3)CC2)c2oc3ccccc3c2n1 | 13.5% | 28.6%
C[C@H](NC(=O)c1ccc(Cl)c(Cl)c1)c1ccc(-c2ccccc2)cc1 | 0.4%[11.4 µM] | -5.9%[11.4 µM]
COc1ccccc1-c1cc(NCc2cccc(C)c2)ncn1 | 20µM* | u
O=C(c1cccc(F)c1)N1CCN(c2cccc(C(F)(F)F)c2)CC1 | 14.5% | 24.5%
Cc1sc(NC(=O)CSc2nnc(COc3ccccc3)n2C)c(C#N)c1C | 6.31µM* | u
CCN(CC)S(=O)(=O)c1ccc(-c2nnco2)cc1 | 1.1% | 15.5%
CO[C@H]1COC(=O)C/C=C\[C@H](C)[C@@H](OC)COC(=O)[C@@H](C)COC(=O)C/C=C\[C@@H]1C | -1.8%[11.4 µM] | -6.1%[11.4 µM]
COc1ccc(-n2c(=O)c(-c3cccs3)nc3cnc(N4CCNCC4)nc32)cc1 | -19.8% | -11.6%
O=C(CN1C(=O)CSC1=O)N1CCc2ccccc2C1 | 13.8% | 3.4%
O=C(Nc1ccccc1)N1CCCC2(CCN(C(=O)c3cccc(F)c3)CC2)C1 | 9.5% | 25.1µM*
O=C(CSc1nc2ccccc2nc1SCC(=O)N1CCOCC1)N1CCOCC1 | 8.7% | 11.3%
